The target of assay [1] is Atrial natriuretic peptide receptor 1 (Homo sapiens) (UniProt P16066). Kind of assay: Natriuretic polypeptide receptor (hNpr1) antagonism - Pilot screen (AID 1347049; calls by dose curve;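 also: agonist-evoked cGMP luminescence read 20 min after hNppA addition; series mostly up to about 58 µM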). In short, it runs like this:
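Readout is cGMP-driven firefly luciferase luminescence in HEK293 cells carrying hNpr1 and a PDE5-domain GloSensor, read before and 20 min after 0.1 nM hNppA stimulation. Cells had 2% substrate reagent for 2 h and test compound for 30 min.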

For assay [2], the target named is Atrial natriuretic peptide receptor 2 (Homo sapiens) (UniProt P20594). Kind of assay: Natriuretic polypeptide receptor (hNpr2) antagonism - Pilot subtype selectivity assay (AID 1347050; calls by dose curve). In short, it runs like this:
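Pilot selectivity screen against hNpr2: HEK293 cGMP-sensor cells are treated with LOPAC1280 compounds, then with hNppC peptide at 1 nM final. The cGMP-driven luminescence change over 20 min at room temperature is the read-out.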

Assay [3] in a line: NS1 protein of Zika virus - qHTS assay to identify small molecule inhibitors in human HEK 293 cells (AID 1347053). Also: nearly all actives have a fitted effect of over 55% in size. Also: potency is read from the fitted curve at half-maximal effect. In short, it runs like this: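 HEK 293; 20 h pre-culture, 37 C/5% CO2; cpd 1 h pre-infection; ZIKV MR766, MOI = 0.5, 24 h, 37 C; TR-FRET NS1 readout (two anti-NS1 Abs); norm. to no-virus vs infected.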
(In general: qHTS replaces the single test concentration by a dilution series.)

In assay [4] the target is T1, Tyrosine-protein phosphatase non-receptor type substrate 1 (Homo sapiens) + Leukocyte surface antigen CD47 (Homo sapiens) (UniProt P78324+Q08722). Put plainly: CD47-SIRPalpha protein protein interaction - LANCE assay qHTS validation (AID 1347057; active = well fitted curve in the direction sought with a large enough effect in the signal ratio, with a control signal flat, not every such curve was filed as active; the % refers to the signal ratio; also: series mostly up to about 38 µM). The method in brief:
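First, His-tagged CD47 and Eu-labelled anti-His antibody met the compound for 30 min; next, site-specifically biotinylated SIRPalpha was added for 30 min; finally streptavidin-APC was added before reading the TR-FRET ratio.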
In general terms: Time-resolved FRET reads energy transfer from a long-lived donor to a nearby acceptor.

For assay [5], the target named is T1, Tyrosine-protein phosphatase non-receptor type substrate 1 (Homo sapiens) + Leukocyte surface antigen CD47 (Homo sapiens). Kind of assay: CD47-SIRPalpha protein protein interaction - HTRF assay qHTS validation (AID 1347058; active = well fitted curve in the direction sought with a large enough effect in the signal ratio, not every such curve was filed as active; the % refers to the signal ratio;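 also: recombinant soluble extracellular CD47 with His tag and biotinylated SIRPalpha domains; series mostly up to about 38 µM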). In short, it runs like this:
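TR-FRET read (Ch1/Ch2 ratio) of soluble extracellular CD47 and Avi-biotinylated SIRPalpha domains in PBS pH 7.4 with 0.05% IGEPAL; 7-point compound titration. Sequential 30 min room-temperature steps; non-biotinylated SIRPalpha as control inhibitor.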

Assay [6] shares this target. Put plainly: CD47-SIRPalpha protein protein interaction - Alpha assay qHTS validation (AID 1347059).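 Also: bead proximity luminescence from CD47 binding SIRPalpha after compound preincubation with SIRPalpha.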 The method in brief: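 Binding is measured by AlphaScreen proximity: Ni-NTA acceptor beads capture His-CD47, streptavidin donor beads capture biotin-SIRPalpha. Each of three additions (SIRPalpha with compound, CD47, beads) incubates 30 min at room temperature protected from light.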

For assay [7], the target named is Parathyroid hormone/parathyroid hormone-related peptide receptor (Homo sapiens) (UniProt Q03431). Kind of assay: qHTS for PTHR1 Agonists: Optimization Screen against the NCGC LOPAC library (AID 1347079).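 Also: GloSensor cAMP luminescence in HEK-293 GP2 cells expressing human PTHR1 with IBMX.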 In short, it runs like this: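 Agonist readout: GloSensor cAMP luminescence, read after 15 min at room temperature. HEK-293-derived GP2 line carries PTHR1; compounds tested as a titration for 1 hr at 37C in presence of IBMX. M-PTH (1-15) served as control.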

A short description of assay [8]: qHTS of pediatric cancer cell lines to identify multiple opportunities for drug repurposing: Primary screen for TC32 cells (AID 1347089). Also: nearly all actives have a fitted effect of over 60% in size. Also: potency is read from the fitted curve at half-maximal effect. The method in brief:
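Luminescent ATP read-out (CellTiter-Glo) of metabolically active TC32 cells after 48 h exposure. Concentration-response curves came from 11-point (MIPE, 0.78 nM–46 µM) or 8-point (NPC, 0.59 nM–46 µM) primary titrations; follow-up used 11 points.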

The nature of assay [9]: qHTS of pediatric cancer cell lines to identify multiple opportunities for drug repurposing: Primary screen for DAOY cells (AID 1347090). Also: series mostly up to about 46 µM; nearly all actives have a fitted effect of over 55% in size. The method in brief:
(§1)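 Cell viability, CellTiter-Glo luminescence; 500-1,000 cells/well, 8- or 11-point titration, 48 h compound exposure at 37 degrees C, 5% CO2. Controls: DMSO neutral, bortezomib 2.3 µM final as positive.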

Assay [10] can be described thus: qHTS of pediatric cancer cell lines to identify multiple opportunities for drug repurposing: Primary screen for SJ-GBM2 cells (AID 1347091). Also: potency is read from the fitted curve at half-maximal effect. In short, it runs like this: as §1

SMILES strings stand for the structures. Several values for one entry are separate records, joined by “and”; a condition that tells them apart may be missing. Identical values can stand only once. Inconclusive results are not listed. Some compounds were tested as several samples or in several runs, with calls that do not always agree. Activity calls are given as the source filed them. Unless noted, calls follow the shape of the dose curve; as a rule, active = well fitted curve in the direction sought with a large enough effect; inconclusive = small, poorly fitted or top-dose-only effect, or another doubt; inactive = no such curve, though single readings can be large; an effect the other way counts as inactive or inconclusive.

T1 sequence (P78324 whole entry, looked up): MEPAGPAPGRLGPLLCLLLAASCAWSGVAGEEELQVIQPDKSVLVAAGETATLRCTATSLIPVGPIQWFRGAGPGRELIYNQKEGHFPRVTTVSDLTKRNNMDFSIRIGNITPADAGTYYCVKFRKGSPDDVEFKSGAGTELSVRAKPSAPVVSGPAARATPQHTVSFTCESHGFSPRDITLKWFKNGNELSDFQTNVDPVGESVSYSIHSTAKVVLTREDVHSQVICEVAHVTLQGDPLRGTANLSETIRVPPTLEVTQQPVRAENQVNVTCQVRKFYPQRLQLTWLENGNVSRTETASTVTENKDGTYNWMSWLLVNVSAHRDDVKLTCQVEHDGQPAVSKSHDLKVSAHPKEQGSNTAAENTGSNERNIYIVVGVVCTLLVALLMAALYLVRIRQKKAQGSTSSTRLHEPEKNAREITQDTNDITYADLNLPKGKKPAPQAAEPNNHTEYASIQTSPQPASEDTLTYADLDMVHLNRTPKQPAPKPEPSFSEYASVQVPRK
T1 sequence (Q08722 whole entry, looked up): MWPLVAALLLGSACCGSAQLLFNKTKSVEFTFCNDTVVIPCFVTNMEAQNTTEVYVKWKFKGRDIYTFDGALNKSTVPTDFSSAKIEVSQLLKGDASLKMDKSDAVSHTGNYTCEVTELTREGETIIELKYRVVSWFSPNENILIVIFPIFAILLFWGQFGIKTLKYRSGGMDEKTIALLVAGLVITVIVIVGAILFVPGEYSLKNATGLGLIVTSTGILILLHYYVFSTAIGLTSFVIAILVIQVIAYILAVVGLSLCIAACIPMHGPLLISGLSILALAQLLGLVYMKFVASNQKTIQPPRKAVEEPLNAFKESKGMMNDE
Atrial natriuretic peptide receptor 2 (Homo sapiens), sequence (P20594 whole entry, looked up): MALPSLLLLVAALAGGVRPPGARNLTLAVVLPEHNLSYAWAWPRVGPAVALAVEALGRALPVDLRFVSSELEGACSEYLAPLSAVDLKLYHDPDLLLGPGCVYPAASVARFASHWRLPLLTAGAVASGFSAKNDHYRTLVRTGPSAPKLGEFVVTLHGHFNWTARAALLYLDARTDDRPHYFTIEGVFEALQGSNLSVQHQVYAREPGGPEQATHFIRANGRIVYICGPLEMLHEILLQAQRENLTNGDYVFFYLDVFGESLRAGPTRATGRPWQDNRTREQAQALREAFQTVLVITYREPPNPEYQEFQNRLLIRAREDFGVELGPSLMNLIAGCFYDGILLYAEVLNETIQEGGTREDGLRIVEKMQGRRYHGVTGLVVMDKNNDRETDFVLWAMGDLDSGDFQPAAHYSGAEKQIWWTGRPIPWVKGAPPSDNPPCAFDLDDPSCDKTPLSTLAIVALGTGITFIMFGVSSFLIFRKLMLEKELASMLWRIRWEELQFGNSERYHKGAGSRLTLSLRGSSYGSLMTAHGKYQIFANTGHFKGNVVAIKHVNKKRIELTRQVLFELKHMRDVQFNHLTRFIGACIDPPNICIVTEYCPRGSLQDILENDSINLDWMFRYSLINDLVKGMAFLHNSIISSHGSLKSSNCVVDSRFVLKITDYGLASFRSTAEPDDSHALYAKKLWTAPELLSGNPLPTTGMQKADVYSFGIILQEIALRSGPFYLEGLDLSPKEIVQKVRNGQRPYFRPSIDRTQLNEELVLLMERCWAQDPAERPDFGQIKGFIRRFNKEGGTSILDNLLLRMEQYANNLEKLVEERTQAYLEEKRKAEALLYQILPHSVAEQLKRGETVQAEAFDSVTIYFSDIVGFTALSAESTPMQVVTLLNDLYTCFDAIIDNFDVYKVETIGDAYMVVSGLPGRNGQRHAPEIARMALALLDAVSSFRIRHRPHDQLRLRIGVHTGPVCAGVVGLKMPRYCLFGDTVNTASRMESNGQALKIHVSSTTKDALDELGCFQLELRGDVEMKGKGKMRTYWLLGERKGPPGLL
Atrial natriuretic peptide receptor 1 (Homo sapiens), sequence (P16066 whole entry, looked up): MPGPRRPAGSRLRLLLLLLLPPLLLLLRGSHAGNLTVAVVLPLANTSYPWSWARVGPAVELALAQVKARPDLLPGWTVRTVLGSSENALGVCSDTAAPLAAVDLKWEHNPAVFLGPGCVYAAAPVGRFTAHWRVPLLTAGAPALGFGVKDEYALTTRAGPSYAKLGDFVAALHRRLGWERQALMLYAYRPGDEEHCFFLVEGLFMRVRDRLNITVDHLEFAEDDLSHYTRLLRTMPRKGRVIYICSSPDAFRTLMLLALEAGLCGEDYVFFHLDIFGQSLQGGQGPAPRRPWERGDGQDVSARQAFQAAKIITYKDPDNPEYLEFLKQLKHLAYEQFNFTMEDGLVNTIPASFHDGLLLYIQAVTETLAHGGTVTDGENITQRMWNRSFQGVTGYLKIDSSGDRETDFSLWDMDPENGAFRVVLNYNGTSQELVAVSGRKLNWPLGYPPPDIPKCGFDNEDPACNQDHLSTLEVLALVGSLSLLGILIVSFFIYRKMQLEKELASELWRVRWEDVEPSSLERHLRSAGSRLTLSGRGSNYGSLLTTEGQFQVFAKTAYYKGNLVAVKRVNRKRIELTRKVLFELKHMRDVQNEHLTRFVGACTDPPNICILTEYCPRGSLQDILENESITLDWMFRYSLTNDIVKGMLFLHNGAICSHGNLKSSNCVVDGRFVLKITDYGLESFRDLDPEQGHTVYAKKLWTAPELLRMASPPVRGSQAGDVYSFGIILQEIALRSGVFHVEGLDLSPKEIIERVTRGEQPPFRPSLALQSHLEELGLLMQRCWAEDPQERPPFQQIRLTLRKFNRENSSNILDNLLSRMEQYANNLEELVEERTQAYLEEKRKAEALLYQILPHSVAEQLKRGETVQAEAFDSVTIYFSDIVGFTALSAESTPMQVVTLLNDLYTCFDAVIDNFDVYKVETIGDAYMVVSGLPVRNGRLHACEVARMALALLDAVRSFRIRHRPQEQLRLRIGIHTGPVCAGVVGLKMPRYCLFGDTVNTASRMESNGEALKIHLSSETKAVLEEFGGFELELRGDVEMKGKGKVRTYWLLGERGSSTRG
Parathyroid hormone/parathyroid hormone-related peptide receptor (Homo sapiens), sequence (Q03431 whole entry, looked up): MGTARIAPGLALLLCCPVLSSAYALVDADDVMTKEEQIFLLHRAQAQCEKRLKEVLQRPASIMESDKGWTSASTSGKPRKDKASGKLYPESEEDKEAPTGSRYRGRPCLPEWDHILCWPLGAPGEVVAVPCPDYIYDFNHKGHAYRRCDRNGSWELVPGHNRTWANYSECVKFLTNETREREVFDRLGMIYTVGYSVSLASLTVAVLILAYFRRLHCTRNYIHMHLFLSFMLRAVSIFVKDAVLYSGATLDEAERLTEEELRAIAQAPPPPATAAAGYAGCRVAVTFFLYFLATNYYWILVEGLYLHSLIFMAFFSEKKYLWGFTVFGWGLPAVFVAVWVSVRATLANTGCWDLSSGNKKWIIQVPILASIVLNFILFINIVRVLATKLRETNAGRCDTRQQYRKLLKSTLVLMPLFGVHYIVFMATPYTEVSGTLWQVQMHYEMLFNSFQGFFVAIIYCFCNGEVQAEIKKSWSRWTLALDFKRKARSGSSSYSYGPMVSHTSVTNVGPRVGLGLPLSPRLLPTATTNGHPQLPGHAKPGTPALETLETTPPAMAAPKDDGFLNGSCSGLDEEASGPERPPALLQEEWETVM

Regarding `Nc1ccc(S(=O)(=O)Nc2ccnn2-c2ccccc2)cc1`, the call in assay [1], in assay [4], in assay [5], in assay [6] and in [7] was inactive. Besides, the Potency result in [2], in assay [3], in assay [8], in assay [9] and in [10] was “inactive” each time.

With `Nc1nc2ccc(OC(F)(F)F)cc2s1`, the compound was called inactive in assay [1], in [4], in assay [5] and in assay [6]. The Potency result in assay [2], in assay [3], in [8] and in assay [9] was “inactive” each time. The Potency in [10] is 21.1 µM (active).

Turning to `Cc1oncc1C(=O)Nc1ccc(C(F)(F)F)cc1`, the outcome in assay [1], in assay [4], in [5] and in assay [6] was inactive. In addition, the Potency result in assay [2] and in assay [10] was “inactive” each time. Besides, the Potency result in assay [3] was “inactive and 11.8 µM (active)”.

`NS(=O)(=O)c1cc2c(cc1Cl)NC=NS2(=O)=O`: the result in assay [1], in assay [4], in assay [5], in assay [6] and in [7] was inactive. The Potency entry in assay [2], in assay [3], in assay [8], in assay [9] and in [10] was “inactive” each time.

In the case of `CC(C)(Sc1ccc(CCN(CCCCC2CCCCC2)C(=O)NC2CCCCC2)cc1)C(=O)O`, the call in assay [1], in assay [4], in [5] and in assay [6] was inactive. For the same compound, the Potency result in assay [2], in [3] and in assay [8] was “inactive” each time.

For the compound `OC(CN1CCC(Cc2ccc(F)cc2)CC1)c1ccc(Cl)cc1` (configuration not stated), the outcome in assay [1], in assay [4], in assay [5] and in assay [6] was inactive. Moreover, the Potency result in assay [2], in [3], in [8] and in assay [9] was “inactive” throughout.

`O=NN(CCCl)C(=O)NCCCl`: the compound was classed as inactive in [1], in [4], in [5] and in assay [6]. In addition, the Potency result in assay [2], in assay [3], in assay [8], in assay [9] and in assay [10] was “inactive” in each case.

As for `NCCCC(N)(C(=O)O)C(F)F` (configuration not stated), the compound was called inactive in [1], in assay [4], in [5] and in assay [6]. Further, the Potency result in [2], in [3], in assay [8], in assay [9] and in assay [10] was “inactive” each time.

For `O=C1CCc2cc(OCCCCc3nnnn3C3CCCCC3)ccc2N1`, the compound was classed as inactive in [1], in assay [4], in [5] and in assay [6]. In addition, the Potency result in assay [2], in assay [3], in assay [8], in assay [9] and in [10] was “inactive” in each case.

`O=C1CCC(N2C(=O)c3ccccc3C2=O)C(=O)N1` (configuration not stated): the result in assay [1], in assay [4], in [5] and in [6] was inactive. Further, the Potency entry in assay [2], in [3], in assay [8], in [9] and in assay [10] was “inactive” each time.

With `C[C@]1(c2nc3c(C(N)=O)cccc3[nH]2)CCCN1`, the Potency entry in assay [3] and in assay [8] was “inactive” in each case.

Consider `Cc1[nH]c(=O)c(C#N)cc1-c1ccncc1`, for which the compound was classed as inactive in assay [1], in assay [4] and in assay [6]. The Potency result in assay [2], in assay [3], in assay [9] and in [10] was “inactive” throughout.

Regarding `CCCc1nn(C)c2c(=O)[nH]c(-c3cc(S(=O)(=O)N4CCN(C)CC4)ccc3OCC)nc12`, the Potency entry in [3], in assay [8], in assay [9] and in assay [10] was “inactive” each time. The outcome in assay [4] and in assay [6] was inactive.

Consider `C[C@@H]1CN(Cc2ccc(F)cc2)[C@@H](C)CN1C(=O)c1cc2c(C(=O)C(=O)N(C)C)cn(C)c2cc1Cl`, for which the Potency result in assay [3] and in [8] was “inactive” each time.

For the compound `CS(=O)(=O)c1cccc(CNc2nc(Nc3ccc4c(c3)CCC(=O)N4)ncc2C(F)(F)F)c1`, in [3], the Potency entry is “inactive”. Also, the result in [4] and in assay [6] was inactive. The Potency in assay [10] is 10.5 µM (active).

Turning to `COc1ccccc1[C@H](c1cccc2ccccc12)[C@@](C)(C#N)C(=O)N1CCC(c2cccc(C(F)(F)F)c2)CC1`, in assay [3], the Potency entry is “inactive”.

For `O=C(O)CCc1ccc(NCc2cccc(Oc3ccccc3)c2)cc1`, the Potency result in [3], in [8], in [9] and in assay [10] was “inactive” in each case. Also, the result in assay [4], in assay [5] and in assay [6] was inactive.

For `O=C(c1cc(Cc2n[nH]c(=O)c3ccccc23)ccc1F)N1CCN(C(=O)C2CC2)CC1`, the Potency result in assay [3] is “inactive”. Further, in [8], the Potency is 16.5 µM (active).

As for `COc1cc(F)c(F)c(Nc2ccc(I)cc2F)c1NS(=O)(=O)C1(C[C@H](O)CO)CC1`, the Potency entry in assay [3] and in assay [8] was “inactive” in each case.

Regarding `Nc1nccc(-c2ccc3noc(-c4ccc(Cl)cc4)c3c2)n1`, the Potency result in assay [3] and in assay [8] was “inactive” each time.

As for `O=S(=O)(N=Cc1c(O)ccc2ccccc12)c1cccs1`, the Potency entry in assay [3] and in assay [8] was “inactive” each time.

Regarding `N=c1nc(N2CCCCC2)cc(N)n1O`, in assay [1], the outcome was inactive. Also, the Potency entry in assay [2], in assay [3], in assay [8], in assay [9] and in [10] was “inactive” throughout.

In the case of `C[C@]12CCC(=O)C=C1CC[C@@H]1[C@@H]2[C@@H](O)C[C@@]2(C)[C@H]1CC[C@]2(O)C(=O)CO`, the compound was classed as inactive in [1]. The Potency entry in assay [2], in assay [3], in [8], in assay [9] and in assay [10] was “inactive” each time.

`CCN(CC)CCCC(C)Nc1ccnc2cc(Cl)ccc12` (configuration not stated): the compound was called inactive in assay [1]. For the same compound, the Potency result in assay [2], in [3], in assay [8] and in assay [10] was “inactive” in each case.

In the case of `CCOc1ccc(Cc2cc([C@@H]3O[C@H](CO)[C@@H](O)[C@H](O)[C@@H]3O)ccc2Cl)cc1`, the Potency result in assay [3] and in [8] was “inactive” throughout.

In the case of `CC(=O)NC(C)c1ccc(Oc2ccc(OC(C)C)cc2)cc1` (configuration not stated), the Potency result in [3] and in [8] was “inactive” in each case.

Take `CCCCNc1cc(C(=O)O)cc(S(N)(=O)=O)c1Oc1ccccc1`: the outcome in assay [1] and in [4] was inactive. Further, the Potency result in assay [2], in assay [3], in assay [8], in assay [9] and in assay [10] was “inactive” each time.

For the origin of these results see PubChem BioAssay (NCATS).
